This is an account of results in PubChem BioAssay (NCATS).

A short description of experiment [1]: qHTS for Inhibitors of the Functional Ribonucleoprotein Complex (vRNP) of Lassa (LASV) Arenavirus: LASV Primary Screen - GLuc reporter signal (AID 1347082; calls by dose curve; tested in HEK293 reporter line; note: nearly all actives have a fitted effect of over 60% in size; note: potency is the fitted concentration of half-maximal effect; for activity change, negative = inhibition: % is set by controls: 0 for no effect and ±100 for the full control effect). Background: In qHTS, concentration-response curves come from the screen itself.
Experiment [2] is described as follows: qHTS for Inhibitors of the Functional Ribonucleoprotein Complex (vRNP) of Lassa (LASV) Arenavirus: Viability assay - alamar blue signal for LASV Primary Screen (AID 1347083; calls by dose curve; tested in HEK293 reporter line; note: nearly all actives have a fitted effect of over 80% in size; note: potency is the fitted concentration of half-maximal effect).
Experiment [3] in a line: qHTS for Inhibitors of the Functional Ribonucleoprotein Complex (vRNP) of Lymphocytic Choriomeningitis Arenaviruses (LCMV): Viability assay - alamar blue signal for LCMV Primary Screen (AID 1347085; calls by dose curve; tested in HEK293 reporter line; note: nearly all actives have a fitted effect of over 80% in size; note: potency is the fitted concentration of half-maximal effect).
In experiment [4] the target is Nucleoprotein (Lymphocytic choriomeningitis virus (strain Armstrong)) (UniProt P09992). Nature of the experiment: qHTS for Inhibitors of the Functional Ribonucleoprotein Complex (vRNP) of Lymphocytic Choriomeningitis Arenaviruses (LCMV): LCMV Primary Screen - GLuc reporter signal (AID 1347086). For activity change, negative = inhibition: % is set by controls: 0 for no effect and ±100 for the full control effect. Note: nearly all actives have a fitted effect of over 70% in size. Note: potency is the fitted concentration of half-maximal effect.
Experiment [5] can be described thus: Cytotoxicity counterscreen for inhibitors of SARS-CoV-2 cell entry (AID 1645845). Note: nearly all actives have a fitted effect of over 50% in size. The method, boiled down:
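After a 15 min room-temperature ATPLite 1step step, luminescence reflected ATP remaining in HEK293-ACE2 cells exposed to compound for 1 h plus 48 h at 37 C, with percent activity set by cell and no-cell controls.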
A general note: A counterscreen serves to expose hits that act by an unwanted route or on another target.

Experiment [6] is described as follows: Primary qHTS to identify inhibitors of SARS-CoV-2 cell entry (AID 1645846). Note: nearly all actives have a fitted effect of over 45% in size. The settings on record: activity change, negative = inhibition: at 57.1 µM (top of the series) unless noted. A digest of the protocol:
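HEK293-ACE2 (Expi293F, stable hACE2), 1500 cells/well, o/n 37C; cpd 23 nL pin, 1 h; MLV-PP w/ SARS-CoV-2-S (Wuhan-Hu-1, Δ19 C-term); 48 h 37C; Bright-Glo luminescence; normalized vs S-PP and bald PP.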

The nature of experiment [7]: Inducers of the Endoplasmic Reticulum Stress Response (ERSR) in human glioma: Validation (AID 504836; active = well fitted curve in the direction sought with a large enough effect; an effect the other way counts as inactive or inconclusive; note: 0% is about no effect). The method, boiled down: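 Stably transfected U87-MG human glioma cells carrying a GRP78-based luminescent sensor were seeded at 1000 cells/well, pin-dosed with compounds and incubated 16 h. Luciferase reagent was then added, and end-point luminescence was read after 10 min at room temperature.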

For experiment [8], the target named is Cytochrome P450 2C9 (Homo sapiens) (UniProt P11712). Nature of the experiment: qHTS Assay for Inhibitors and Substrates of Cytochrome P450 2C9 (AID 883; active = well fitted curve in the direction sought with a large enough effect; an effect the other way counts as inactive or inconclusive; note: potency is the fitted concentration of half-maximal effect; nearly all actives have a fitted effect of over 60% in size). The method, boiled down:
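CYP2C9 deoxyluciferin hydroxylation, 37C, 60 min with NADPH regeneration; 10nM enzyme, 100uM Luciferin-H (KM). Glo detection reagent stopped reaction; luminescence normalized to sulphaphenazole (57uM) full inhibition.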

Experiment [9] has as its target Cytochrome P450 3A4 (Homo sapiens) (UniProt P08684). Nature of the experiment: qHTS Assay for Inhibitors and Substrates of Cytochrome P450 3A4 (AID 884; active = well fitted curve in the direction sought with a large enough effect; an effect the other way counts as inactive or inconclusive; note: potency is the fitted concentration of half-maximal effect; nearly all actives have a fitted effect of over 50% in size). A digest of the protocol: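 Luminescent readout of luciferin produced by CYP3A4 (20 nM) dealkylation of Luciferin-PPXE, 25 uM (its KM). NADPH-driven reaction ran 60 min at RT after 10 min compound preincubation; data scaled to 57 uM ketoconazole as 100% inhibition.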

Experiment [10] shares this target. Nature of the experiment: qHTS Assay for Activators of Cytochrome P450 3A4 (AID 885; active = well fitted curve in the direction sought with a large enough effect; an effect the other way counts as inactive or inconclusive; note: nearly all actives have a fitted effect of over 65% in size). The method, boiled down: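 Using 20nM recombinant human CYP3A4 in potassium phosphate (200mM), substrate Luciferin-PPXE at 25uM, luminescent luciferin detection followed a 60-min RT NADPH reaction; data scaled to 57 uM ketoconazole.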
The target of experiment [11] is Alpha-galactosidase (Coffea arabica) (UniProt Q42656). Kind of experiment: Counterscreen for Glucocerebrosidase Inhibitors: qHTS Assay for Coffee Bean alpha-Galactosidase at pH 4.5 (AID 957; active = well fitted curve in the direction sought with a large enough effect; an effect the other way counts as inactive or inconclusive;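 note: plate controls were enzyme alone for no effect and no enzyme for full effect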). A digest of the protocol:
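Quantitative HTS of compounds (0.7 nM to 77 uM) against coffee bean alpha-galactosidase at pH 4.5, measuring 4-methylumbelliferone fluorescence released from 80 uM substrate.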

Experiment [12] shares this target. Nature of the experiment: Counterscreen for Glucocerebrosidase Inhibitors: qHTS Assay for Coffee Bean alpha-Galactosidase at pH 5.9 (AID 998; active = well fitted curve in the direction sought with a large enough effect; an effect the other way counts as inactive or inconclusive;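 note: plate controls were uninhibited enzyme for no effect and no-enzyme basal signal for full effect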). A digest of the protocol:
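In 50 mM citric acid pH 5.9 with 0.005% Tween-20, coffee bean enzyme hydrolyses 80 uM 4-MU alpha-D-galactopyranoside over 20 min at RT. Activity is normalized to controls; AC50 comes from Hill-modelled concentration-response data.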

Experiment [13] in a line: Validation screen for inhibitors of Lassa infection (AID 463096). Note: % is set by controls: 0 for no effect and ±100 for the full control effect.

Results filed as inconclusive are left out. The source made the active and inactive calls. Unless noted, calls come from the whole dose curve.

Chain of Nucleoprotein (Lymphocytic choriomeningitis virus (strain Armstrong)) (P09992 whole entry, looked up): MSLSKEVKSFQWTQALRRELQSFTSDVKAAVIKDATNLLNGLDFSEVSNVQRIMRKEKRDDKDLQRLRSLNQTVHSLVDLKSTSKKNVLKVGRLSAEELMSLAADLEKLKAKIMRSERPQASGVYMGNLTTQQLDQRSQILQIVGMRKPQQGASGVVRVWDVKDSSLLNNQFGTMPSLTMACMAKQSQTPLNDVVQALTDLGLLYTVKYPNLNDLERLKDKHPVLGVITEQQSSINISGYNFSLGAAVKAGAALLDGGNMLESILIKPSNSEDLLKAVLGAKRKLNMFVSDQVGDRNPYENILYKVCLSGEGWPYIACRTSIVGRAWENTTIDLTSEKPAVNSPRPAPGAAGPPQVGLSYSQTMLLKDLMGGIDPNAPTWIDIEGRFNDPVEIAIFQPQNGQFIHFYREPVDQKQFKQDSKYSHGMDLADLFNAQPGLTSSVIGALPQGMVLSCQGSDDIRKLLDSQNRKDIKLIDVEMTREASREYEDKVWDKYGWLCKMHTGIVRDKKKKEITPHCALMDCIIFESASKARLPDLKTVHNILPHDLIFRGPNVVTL
Chain of Alpha-galactosidase (Coffea arabica) (Q42656 whole entry, looked up): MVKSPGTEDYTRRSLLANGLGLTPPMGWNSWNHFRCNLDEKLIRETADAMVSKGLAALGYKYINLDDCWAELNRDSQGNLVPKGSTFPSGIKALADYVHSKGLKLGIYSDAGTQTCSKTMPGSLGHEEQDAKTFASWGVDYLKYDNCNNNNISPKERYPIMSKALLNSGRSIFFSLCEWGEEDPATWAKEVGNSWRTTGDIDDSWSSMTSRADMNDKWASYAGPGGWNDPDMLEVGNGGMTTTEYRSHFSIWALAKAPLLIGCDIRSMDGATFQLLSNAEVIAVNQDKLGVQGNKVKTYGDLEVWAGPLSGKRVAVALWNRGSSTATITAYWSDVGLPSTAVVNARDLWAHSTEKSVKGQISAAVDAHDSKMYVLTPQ
Chain of Cytochrome P450 3A4 (Homo sapiens) (P08684 whole entry, looked up): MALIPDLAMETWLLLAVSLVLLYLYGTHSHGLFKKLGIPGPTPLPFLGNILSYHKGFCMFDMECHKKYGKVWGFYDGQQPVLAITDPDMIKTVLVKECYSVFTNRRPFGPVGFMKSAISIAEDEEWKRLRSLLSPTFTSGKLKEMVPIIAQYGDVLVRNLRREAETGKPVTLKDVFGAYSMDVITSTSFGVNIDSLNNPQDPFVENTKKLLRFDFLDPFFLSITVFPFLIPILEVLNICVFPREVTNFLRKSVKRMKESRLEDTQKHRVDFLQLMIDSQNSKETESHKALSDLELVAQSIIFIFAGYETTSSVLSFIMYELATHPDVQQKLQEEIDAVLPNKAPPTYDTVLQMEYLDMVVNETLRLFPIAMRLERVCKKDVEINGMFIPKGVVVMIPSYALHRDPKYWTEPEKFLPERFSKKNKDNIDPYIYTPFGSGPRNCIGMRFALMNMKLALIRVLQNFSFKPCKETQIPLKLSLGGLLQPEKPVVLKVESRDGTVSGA
Chain of Cytochrome P450 2C9 (Homo sapiens) (P11712 whole entry, looked up): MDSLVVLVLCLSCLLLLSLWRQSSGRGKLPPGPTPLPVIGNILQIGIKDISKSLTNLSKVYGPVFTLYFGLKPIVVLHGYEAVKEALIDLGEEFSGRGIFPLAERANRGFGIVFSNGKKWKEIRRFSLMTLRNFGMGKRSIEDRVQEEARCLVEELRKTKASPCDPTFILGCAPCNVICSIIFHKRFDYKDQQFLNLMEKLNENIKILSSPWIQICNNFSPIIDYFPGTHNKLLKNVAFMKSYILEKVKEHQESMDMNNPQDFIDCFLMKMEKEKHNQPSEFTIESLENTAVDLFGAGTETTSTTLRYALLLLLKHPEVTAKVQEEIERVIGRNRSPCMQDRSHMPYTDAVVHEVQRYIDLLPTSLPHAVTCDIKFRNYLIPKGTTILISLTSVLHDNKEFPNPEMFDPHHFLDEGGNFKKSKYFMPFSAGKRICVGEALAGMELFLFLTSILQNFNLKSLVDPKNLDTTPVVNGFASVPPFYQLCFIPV

Turning to `Cc1ccc(S(=O)(=O)OCC(=O)Nc2ccc(C(=O)O)c(O)c2)cc1`, the Potency entry in experiment [1], in experiment [2], in experiment [3], in experiment [4] and in [5] was “inactive” in each case. Further, the activity change, negative = inhibition in experiment [6] amounted to 2.59%.
With `O=c1ccn([C@@H]2O[C@H](CO)[C@H](O)[C@@H]2F)c(=O)[nH]1`, the Potency in [1] is 4.85 µM (active); in [2], 6.11 µM (active); in experiment [3], 4.32 µM (active); in experiment [4], 3.06 µM (active). In addition, the Potency entry in experiment [5] is “inactive”. In [6], the activity change, negative = inhibition was -22.4%.
Regarding `Cn1cc(-c2ccc3ncc(Cc4ccc5ncccc5c4)n3n2)cn1`, the Potency entry in experiment [1], in experiment [2], in [3], in experiment [4], in experiment [5] and in experiment [6] was “inactive” in each case.
For the molecule `NC(=O)[C@@H](CCC(F)(F)F)N(Cc1ccc(-c2ncon2)cc1F)S(=O)(=O)c1ccc(Cl)cc1`, the Potency entry in experiment [1], in [2], in [3], in [4] and in experiment [5] was “inactive” in each case. Moreover, the activity change, negative = inhibition in [6] was -47.2%.
Turning to `OCc1ccc(-c2ccc(-c3ccc(CO)s3)o2)s1`, the Potency entry in experiment [1], in experiment [2], in experiment [3], in [4], in experiment [5] and in [6] was “inactive” each time.
For `COc1nccc(-c2c(-c3ccc(F)cc3)ncn2C2CCC(O)CC2)n1` (stereo unspecified), the Potency entry in experiment [1], in experiment [2], in experiment [3], in [4], in [5] and in [6] was “inactive” throughout.
`CCOc1ccccc1N=Nc1c(C)[nH]n(-c2nc(-c3ccccc3)cs2)c1=O`: the Potency entry in experiment [1], in [2], in [3], in experiment [4], in experiment [5] and in experiment [6] was “inactive” each time.
As to `C[C@@H]1CC[C@@]2(OC1)OC1CC3C4CC=C5CC(O)CCC5(C)C4CCC3(C)C1[C@@H]2C` (stereo partly specified), the Potency entry in experiment [1], in experiment [2], in [3], in experiment [4] and in [5] was “inactive” each time. Also, the activity change, negative = inhibition in [6] is -1.34%.
Consider `CCCCCNC(=O)N1CCC(CN(Cc2ccc(Cl)cc2)Cc2ccc([N+](=O)[O-])s2)C1` (stereo unspecified), for which the Potency entry in experiment [1], in experiment [2], in [3], in [4] and in experiment [5] was “inactive” each time. The activity change, negative = inhibition in experiment [6] is -21.9%.
Take `Cc1cc(N2CCOCC2)cc2[nH]c(-c3c(NC[C@@H](O)c4cccc(Cl)c4)cc[nH]c3=O)nc12`: the Potency in [1] is 3.85 µM (active); in experiment [2] it was 0.769 µM (active); in [3] it was 0.863 µM (active); in experiment [4], 1.53 µM (active). For the same molecule, the Potency result in experiment [5] is “inactive”. In addition, the activity change, negative = inhibition in experiment [6] was -9.29%.
For the molecule `CCCCC(F)(F)[C@@]1(O)CC[C@H]2[C@H](CC(=O)[C@@H]2CCCCCCC(=O)O)O1`, the Potency result in [1], in [2], in experiment [3], in [4], in experiment [5] and in [6] was “inactive” throughout.
As to `O=C1NC(=O)/C(=C/c2ccc(-c3ccc(F)cc3O)o2)S1`, the result in experiment [7] was inactive. In addition, the Potency result in experiment [1], in experiment [2], in [3], in [4], in experiment [5] and in [6] was “inactive” throughout.
In the case of `O=C1Nc2ccc(I)cc2/C1=C/c1cc(Br)c(O)c(Br)c1`, the Potency is 0.0794 µM (active) in [8] and 5.01 µM (active) in [9]. Further, the Potency result in experiment [10], in experiment [13], in experiment [1], in [2], in experiment [3] and in experiment [4] was “inactive” throughout. For the same molecule, in experiment [5], the Potency result is “inactive”. Also, the molecule was called inactive in [11], in [12] and in experiment [7]. In addition, the activity change, negative = inhibition in experiment [6] is -7.81%.
